# Screens deposited in PubChem by National Center for Advancing Translational Sciences (NCATS).
# An excerpt weighted towards active compounds, which were near 11% of everything screened.
# IMPase inh – membrane-permeable compound that blocks inositol monophosphatase. CHO-M1 cells, IP1 accumulation, HTRF TR-FRET ratio. 120,000 tested, under 10 active. P97697. inhibition (IP1 accumulation), % at 46.1 µM. AID 901; active means well fitted curve in the direction sought with a large enough effect in the signal ratio, not every such curve was filed as active; inconclusive means small, poorly fitted or top-dose-only effect, or a change in a side signal; inactive means no such curve, though single readings can be large or run the other way; the % refers to the signal ratio;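 further: cells stimulated with carbachol in lithium chloride buffer; higher means more IMPase inhibition seen as more IP1 and lower FRET ratio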
# Target sequence (P97697 whole entry, looked up): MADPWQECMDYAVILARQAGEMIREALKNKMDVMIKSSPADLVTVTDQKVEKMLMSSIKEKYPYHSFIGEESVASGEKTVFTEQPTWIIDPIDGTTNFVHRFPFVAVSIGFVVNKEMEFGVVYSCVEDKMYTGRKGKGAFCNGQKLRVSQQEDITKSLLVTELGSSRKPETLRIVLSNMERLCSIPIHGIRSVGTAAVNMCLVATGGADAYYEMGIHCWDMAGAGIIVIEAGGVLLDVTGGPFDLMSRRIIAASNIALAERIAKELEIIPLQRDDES
#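 Elevated IP1 in lysates lowers TR-FRET signal (665/620 ratio and 620 channel reported). Cells were CHO-M1, given carbachol (50 uM as added) plus 50mM LiCl, pH 7.4, 30 min, 37C; compounds titrated up to 46 uM; AC50 by Hill equation.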
# PNC inhibitor – inhibitors of perinucleolar compartment assembly | PC3M PTB-GFP, PNC prevalence imaging, 16 h; hits give low values | activity change (PNC), negative = inhibition, % at 10 µM | actives 3.1% (n = 140,000) | AID 2417;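 active means readout at or below -70, meaning at least 70% loss of cells showing the perinucleolar compartment, a nuclear body marking cancer cells; inconclusive means readout between -30 and a set limit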
#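 Compounds are pinned in duplicate onto adhered PC3M cells stably expressing GFP-tagged PTB and incubated 16 h at 37 C. Cells are then fixed, nuclei stained with Hoechst, and PNC-positive cells counted.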
# HPGD block – inhibitors of human 15-hydroxyprostaglandin dehydrogenase (HPGD) | P15428 | purified HPGD, NADH fluorescence kinetic, PGE2 substrate | Potency, µM, most hits filed as inhibitors | actives 4.3% (n = 150,000) | AID 894
# Target sequence (P15428 whole entry, looked up): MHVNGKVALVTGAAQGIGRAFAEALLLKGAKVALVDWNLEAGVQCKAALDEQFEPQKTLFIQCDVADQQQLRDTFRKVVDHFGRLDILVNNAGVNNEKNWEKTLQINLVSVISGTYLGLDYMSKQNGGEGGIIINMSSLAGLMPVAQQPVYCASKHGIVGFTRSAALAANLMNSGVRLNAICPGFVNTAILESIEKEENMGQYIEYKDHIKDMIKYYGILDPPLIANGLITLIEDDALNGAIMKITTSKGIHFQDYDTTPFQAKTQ
#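 20 nM HPGD preincubated 15 min at room temperature with compound in 50 mM Tris-HCl pH 8, 0.01% Tween 20. Started with 1 mM NAD+ and 30 uM prostaglandin E2; NADH fluorescence (360/450 nm) read 5 times over 30-s intervals, last minus first.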
# IMPase Li inh – membrane-permeable IMPase blocker, potentiated with lithium | actives 0.35% (n = 210,000) | Potency, µM (series often up to 59.4 µM), most hits filed as inhibitors | CHO-M1 cells, IP1 TR-FRET (IP-One), carbachol + lithium; active means well fitted curve in the direction sought with a large enough effect; inconclusive means small, poorly fitted or top-dose-only effect, or another doubt; inactive means no such curve, though single readings can be large; an effect the other way counts as inactive or inconclusive;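 further: IP1 builds up when IMPase is blocked and the TR-FRET signal falls; nearly all actives have a fitted effect of over 50% in size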
#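 Steps: plate 2000 CHO-M1 cells per well and culture 16–30 h; add compound and lithium; incubate 30 min, 37C; add d2-IP1 tracer and Eu cryptate anti-IP1 antibody in lysis buffer; read after 10 min at room temperature.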
# ALDH1A1 block – ALDH1A1 (human) enzyme inhibition; P00352; Purified ALDH1A1, NADH fluorescence, propionaldehyde substrate; Potency, µM (highest dose often 75.3 µM), actives largely listed as inhibitors; actives 7.3% (n = 220,000); AID 1030
# ALOX12 inhib – 12-hLO (ALOX12) enzyme inhibition | P18054 | purified 12-hLO, xylenol orange hydroperoxide absorbance | Potency, µM (top dose mostly 57.1 µM), most hits filed as inhibitors | actives 0.12% (n = 150,000); active means well fitted curve in the direction sought with a large enough effect; inconclusive means small, poorly fitted or top-dose-only effect, or another doubt; inactive means no such curve, though single readings can be large; an effect the other way counts as inactive or inconclusive; further: nearly all actives have a fitted effect of over 55% in size
#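 Purified human 12hLO (150 nM), preincubated 15 min with compound, then 40 uM arachidonic acid for 30 min, room temperature, Hepes pH 7.0 with 0.01% Triton X-100. Hydroperoxide detected by ferrous iron/xylenol orange; 573/405 nm absorbance ratio gives reaction progress.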
# A number is an active result; 0 = inactive; ? = inconclusive; - = no result given; [ ] = remark or other dose. Unless noted, the call rests on the fitted dose curve; in most records, active means well fitted inhibition curve with a large enough effect (not every such curve was filed as active); inconclusive means small, poorly fitted or top-dose-only effect, or another doubt; inactive means no such curve, though single readings can be large or run the other way.
SMILES,IMPase inh,PNC inhibitor,HPGD block,IMPase Li inh,ALDH1A1 block,ALOX12 inhib
Cc1ccc(Cn2c(CN(C)Cc3ccccc3)nc3c2c(=O)n(C)c(=O)n3C)cc1,0,0,0,0,7.08µM,0
Cc1ccc(NC(=O)CSc2ccc(-c3ccccn3)nn2)cc1,-,-,-,0,0,-
CCOC(=O)C1CCCN(C(=O)c2cc(-c3ccc(C)cc3)on2)C1 (stereo not given),0,0,15.8µM,0,0,0
CC(C)[C@@H](CC(=O)N[C@@H]1CCNC[C@H]1C(=O)N[C@H](CC(=O)N[C@@H](CCC(=O)O)CC(=O)O)Cc1ccccc1)NC(=O)C[C@H](Cc1c[nH]c2ccccc12)NC(=O)[C@@H]1CCCC[C@H]1N,-,-,0,0,0,0
O=C(COC(=O)c1ccncc1)c1ccc(Br)cc1,-,-,-,0,0,-
COc1cccc(/C=C2\CCc3ccccc3C2=O)c1,-,-,-,-,0,-
CCc1ccc2[nH]c(=O)c(C(c3nnnn3CCOC)N3CCN(c4ccc(F)cc4)CC3)cc2c1 (stereo not given),0,?,0,0,?,0
O=C(c1cnccn1)N1CCC2(CC1)CCN(c1ncccn1)CC2,-,-,0,0,0,0
CN(C)c1ccc(S(=O)(=O)NCC(=O)OCC(=O)Nc2cc(Cl)cc(Cl)c2)cc1[N+](=O)[O-],0,0,0,0,14.1µM,0
O=C(/C=C\NCC(=O)c1ccccc1)c1ccc(F)cc1,0,0,0,0,20µM,0
CCOC(=O)c1c(-c2ccc(OC)cc2)csc1/N=C/C1=C(O)CCCC1=O,-,?,0,0,2.2µM,0
COC(=O)[C@@H]1CC2=CC(=O)CC[C@]2(C)[C@@]23O[C@@H]2C[C@@]2(C)[C@H](CC[C@@]24CCC(=O)O4)[C@@H]13,-,-,0,0,0,0[0.00818 µM]
CCCC(=O)Nc1ccc(NC(=O)c2ccccc2Cl)nc1,?,-84,0,0,0,0
COc1ccc([N+](=O)[O-])cc1NC(=O)C(C)OC(=O)/C=C/c1ccco1 (stereo not given),-,0,28µM,0,?,0
O=C(CCn1nnc2ccccc21)Nc1nnc(COc2ccccc2F)s1,0,0,0,0,0,0
Cc1ccc(C(=O)COC(=O)C(CC(C)C)NC(=O)C2CCC(C)CC2)cc1 (stereo not given),0,-,-,-,-,-
C[C@](O)(C(=O)Nc1ccc(S(=O)(=O)c2ccccc2)cc1)C(F)(F)F,0,-,0,0,0,0
Cc1ccc2nc3sc(C(=O)N4CCOCC4)c(N)c3cc2c1,?,0,25µM,0,0,0
CC(=O)NC(Cc1ccccc1)C(=O)N1CCN(C(=O)c2ccco2)CC1 (stereo not given),0,0,0,0,10µM,0
CCOC(=O)CNc1oc(-c2ccccc2)nc1-c1ccccc1,-,-,0,0,0,0
COc1ccc(N2CCN(CCNC(=O)c3ccc4c(c3)[nH]c(=S)n3c5ccccc5nc43)CC2)cc1,-,-,-,14µM,?,-
C=C1C[C@@]23C[C@]1(O)CC[C@@H]2[C@]12C=C[C@@H](O)[C@](C)(C(=O)O1)[C@H]2[C@H]3C(=O)O,0,-,0,0,0,0
c1ccc(CN=C2NN=C(c3cc4ccccc4o3)CS2)cc1,-,0,16µM,0,28µM,0
CCC(CC)C(=O)Nc1cccc(C(=O)NCCc2ccccc2)c1,-,-,-,0,0,-
COc1cc(-c2cc(N)n(S(=O)(=O)c3ccccc3)n2)cc(OC)c1OC,0,0,0,0,0,0
SMILES,IMPase inh,PNC inhibitor,HPGD block,IMPase Li inh,ALDH1A1 block,ALOX12 inhib
COc1ccc(N2C(=O)C3C4C=CC(C4)C3C2=O)c(OC)c1 (stereo not given),0,0,0,0,0,0
Cc1ccccc1OCC(=O)N(Cc1ccc(C(C)C)cc1)C1CCS(=O)(=O)C1 (stereo not given),0,-,-,-,-,-
Cc1ccc(Cn2c(SCC(=O)NCC3CCCO3)nc3ccsc3c2=O)cc1 (stereo not given),-,-,-,0,20µM,-
COc1ccc(CCNC(=O)C2CCN(S(=O)(=O)c3ccc(Cl)cc3)CC2)cc1OC,0,-100.0,0,0,0,0
COc1cc(NC(=O)CN2CCN(c3ccccc3F)CC2)cc(OC)c1,0,?,0,0,22µM,0
Clc1c(-c2nnc3n2CCC3)sc2ccccc12,0,0,28µM,0,?,0
